Experimental data from paper PMC7862700, “An all-to-all approach to the identification of sequence-specific readers for epigenetic DNA modifications on cytosine”.

Tests used:
Assay in all cases: DAPPL (digital affinity profiling via proximity ligation, sequencing); 10 mM Tris-HCl pH 7.5, 50 mM NaCl, 1 mM DTT, 4% glycerol, room temperature, 30 min; GST-TFs on glutathione beads, 16-mer random dsDNA library, 0.1% formaldehyde crosslink after washing; high values mean tight binding
Details in all cases: protein: recombinant; tags: N-terminal GST; dsDNA, one strand shown
ELK1 = target: T1, ELK1 (Homo sapiens, UniProt P19419 1-428)
T1 sequence: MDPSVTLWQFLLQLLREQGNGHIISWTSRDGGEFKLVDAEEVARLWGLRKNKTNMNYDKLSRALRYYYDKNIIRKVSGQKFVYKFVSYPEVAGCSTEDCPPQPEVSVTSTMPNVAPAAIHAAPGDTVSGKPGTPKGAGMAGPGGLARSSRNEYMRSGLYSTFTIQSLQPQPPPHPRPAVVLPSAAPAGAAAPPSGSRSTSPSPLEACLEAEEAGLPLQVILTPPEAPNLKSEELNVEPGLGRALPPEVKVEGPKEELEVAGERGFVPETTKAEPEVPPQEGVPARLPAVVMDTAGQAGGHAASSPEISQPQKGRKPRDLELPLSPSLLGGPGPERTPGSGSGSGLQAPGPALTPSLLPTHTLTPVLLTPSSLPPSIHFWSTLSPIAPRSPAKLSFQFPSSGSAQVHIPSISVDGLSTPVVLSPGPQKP
In short: (§1)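 The binding signal reported is, for every hexamer, its read frequency for a factor over its read frequency for the tag-only sample. Reads came from pools of yeast-expressed, GST-fused human transcription factors on glutathione beads, barcoded with DNA and mixed with that sample, which were incubated with 200 nmole of a random double-stranded 16-mer DNA library in Tris/NaCl/DTT/glycerol buffer at room temperature for 30 min. After washing, the pools were crosslinked with 0.1% formaldehyde, proximity-ligated with BsaI/T4 ligase for 1 h at 37 °C, PCR-amplified and sequenced on an Illumina NextSeq500.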

GABPA = target: T2, GABPA (Homo sapiens, UniProt Q06546 1-454)
T2 sequence: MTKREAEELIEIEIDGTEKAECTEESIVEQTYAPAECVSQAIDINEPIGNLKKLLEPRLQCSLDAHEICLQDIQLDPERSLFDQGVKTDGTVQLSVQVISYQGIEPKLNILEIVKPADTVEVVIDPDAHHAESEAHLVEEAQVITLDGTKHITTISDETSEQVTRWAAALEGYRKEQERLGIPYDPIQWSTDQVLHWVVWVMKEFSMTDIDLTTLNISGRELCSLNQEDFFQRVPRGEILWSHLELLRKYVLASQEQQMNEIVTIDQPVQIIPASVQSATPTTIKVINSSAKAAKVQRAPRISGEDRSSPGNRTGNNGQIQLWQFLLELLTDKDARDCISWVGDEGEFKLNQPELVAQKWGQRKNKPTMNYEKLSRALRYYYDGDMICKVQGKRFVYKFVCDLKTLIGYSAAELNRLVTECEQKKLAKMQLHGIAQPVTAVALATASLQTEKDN
In short: as §1

ERG = target: T3, ERG (Homo sapiens, UniProt P11308 1-479)
T3 sequence: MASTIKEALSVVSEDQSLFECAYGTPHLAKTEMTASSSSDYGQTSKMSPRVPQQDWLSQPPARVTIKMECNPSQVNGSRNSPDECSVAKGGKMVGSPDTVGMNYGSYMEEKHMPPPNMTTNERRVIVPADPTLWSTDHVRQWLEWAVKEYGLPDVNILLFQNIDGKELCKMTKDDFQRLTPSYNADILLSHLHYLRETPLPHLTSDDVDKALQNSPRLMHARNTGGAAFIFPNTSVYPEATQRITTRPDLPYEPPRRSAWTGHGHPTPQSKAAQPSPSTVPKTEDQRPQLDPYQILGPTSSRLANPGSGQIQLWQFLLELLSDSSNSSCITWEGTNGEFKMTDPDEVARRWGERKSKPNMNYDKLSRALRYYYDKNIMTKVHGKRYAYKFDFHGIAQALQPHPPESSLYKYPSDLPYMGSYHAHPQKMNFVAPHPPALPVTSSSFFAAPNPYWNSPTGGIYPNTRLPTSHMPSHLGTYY
In short: as §1

ELF1 = ELF1 (Homo sapiens, UniProt P32519 1-619)
In short: as §1

EHF = target: T4, EHF (Homo sapiens, UniProt Q9NZC4 1-300)
T4 sequence: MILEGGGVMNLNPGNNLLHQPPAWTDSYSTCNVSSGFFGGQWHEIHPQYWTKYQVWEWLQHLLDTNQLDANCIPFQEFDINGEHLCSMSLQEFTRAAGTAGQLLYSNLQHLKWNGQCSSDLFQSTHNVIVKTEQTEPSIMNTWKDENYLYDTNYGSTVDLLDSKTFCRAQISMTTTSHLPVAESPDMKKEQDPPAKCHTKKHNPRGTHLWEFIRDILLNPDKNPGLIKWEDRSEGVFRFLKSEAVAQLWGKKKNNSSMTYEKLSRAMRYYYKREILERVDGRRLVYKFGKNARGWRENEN
In short: as §1

SPIB = SPIB (Homo sapiens, UniProt Q01892 1-262)
In short: as §1

ETV5 = ETV5 (Homo sapiens, UniProt P41161 1-510)
In short: as §1

ELK4 = target: T5, ELK4 (Homo sapiens, UniProt P28324-2 1-405)
T5 sequence: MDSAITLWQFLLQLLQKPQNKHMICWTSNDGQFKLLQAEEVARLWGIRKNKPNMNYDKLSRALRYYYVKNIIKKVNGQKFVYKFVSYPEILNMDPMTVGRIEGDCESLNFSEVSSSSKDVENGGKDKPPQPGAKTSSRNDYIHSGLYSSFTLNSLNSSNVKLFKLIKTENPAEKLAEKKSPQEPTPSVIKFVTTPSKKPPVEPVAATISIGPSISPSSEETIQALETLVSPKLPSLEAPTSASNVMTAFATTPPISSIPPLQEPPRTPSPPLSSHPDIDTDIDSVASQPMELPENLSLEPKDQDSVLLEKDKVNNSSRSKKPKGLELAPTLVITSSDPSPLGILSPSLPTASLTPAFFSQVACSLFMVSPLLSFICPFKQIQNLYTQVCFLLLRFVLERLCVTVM
In short: as §1

ELF3 = target: T6, ELF3 (Homo sapiens, UniProt P78545 1-371)
T6 sequence: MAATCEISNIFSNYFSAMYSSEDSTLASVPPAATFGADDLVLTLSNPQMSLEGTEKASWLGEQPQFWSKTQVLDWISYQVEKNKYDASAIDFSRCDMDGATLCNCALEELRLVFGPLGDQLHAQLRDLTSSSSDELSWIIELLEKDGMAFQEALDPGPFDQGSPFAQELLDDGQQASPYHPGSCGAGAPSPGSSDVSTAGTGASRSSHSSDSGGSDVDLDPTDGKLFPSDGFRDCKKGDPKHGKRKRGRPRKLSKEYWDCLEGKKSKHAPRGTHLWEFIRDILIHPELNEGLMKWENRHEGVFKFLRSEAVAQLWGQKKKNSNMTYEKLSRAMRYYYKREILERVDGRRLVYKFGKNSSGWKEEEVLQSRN
In short: as §1

ETV1 = ETV1 (Homo sapiens, UniProt P50549 1-477)
In short: as §1

ERF = target: T7, ERF (Homo sapiens, UniProt P50548 1-548)
T7 sequence: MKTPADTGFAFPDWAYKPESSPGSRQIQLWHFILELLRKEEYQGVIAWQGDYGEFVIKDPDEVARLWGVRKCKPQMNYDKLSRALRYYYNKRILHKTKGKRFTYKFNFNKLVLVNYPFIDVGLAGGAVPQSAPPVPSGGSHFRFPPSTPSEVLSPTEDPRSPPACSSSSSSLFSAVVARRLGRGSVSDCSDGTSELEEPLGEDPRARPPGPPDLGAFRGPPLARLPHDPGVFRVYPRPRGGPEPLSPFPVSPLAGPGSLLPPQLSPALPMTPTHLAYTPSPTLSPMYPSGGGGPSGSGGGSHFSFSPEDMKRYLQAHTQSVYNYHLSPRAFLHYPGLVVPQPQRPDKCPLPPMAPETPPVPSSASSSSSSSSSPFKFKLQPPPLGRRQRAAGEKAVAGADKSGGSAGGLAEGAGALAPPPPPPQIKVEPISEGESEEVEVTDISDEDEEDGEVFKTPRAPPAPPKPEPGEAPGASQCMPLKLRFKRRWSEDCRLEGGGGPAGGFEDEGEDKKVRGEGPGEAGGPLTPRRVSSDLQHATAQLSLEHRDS
In short: as §1

ETV3L = target: T8, ETV3L (Homo sapiens, UniProt Q6ZN32 1-361)
T8 sequence: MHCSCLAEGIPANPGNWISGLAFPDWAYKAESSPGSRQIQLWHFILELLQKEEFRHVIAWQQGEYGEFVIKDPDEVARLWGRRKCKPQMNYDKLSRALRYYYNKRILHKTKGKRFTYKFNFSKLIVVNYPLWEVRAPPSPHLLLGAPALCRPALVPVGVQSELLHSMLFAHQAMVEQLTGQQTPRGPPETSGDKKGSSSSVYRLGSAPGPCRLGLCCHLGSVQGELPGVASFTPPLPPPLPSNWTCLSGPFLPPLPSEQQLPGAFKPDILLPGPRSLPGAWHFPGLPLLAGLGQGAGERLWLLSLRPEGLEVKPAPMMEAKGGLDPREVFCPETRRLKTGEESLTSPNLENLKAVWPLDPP
In short: as §1

SPDEF = target: T9, SPDEF (Homo sapiens, UniProt O95238 1-335)
T9 sequence: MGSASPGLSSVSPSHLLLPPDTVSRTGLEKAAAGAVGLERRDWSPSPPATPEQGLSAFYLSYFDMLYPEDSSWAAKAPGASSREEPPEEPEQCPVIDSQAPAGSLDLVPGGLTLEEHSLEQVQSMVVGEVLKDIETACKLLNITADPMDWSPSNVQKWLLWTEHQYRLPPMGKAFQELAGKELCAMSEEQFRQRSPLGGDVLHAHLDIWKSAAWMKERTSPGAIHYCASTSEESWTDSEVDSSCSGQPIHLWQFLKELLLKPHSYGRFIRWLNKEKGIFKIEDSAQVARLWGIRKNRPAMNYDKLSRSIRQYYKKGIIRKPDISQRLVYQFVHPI
In short: as §1

ETV7 = target: T10, ETV7 (Homo sapiens, UniProt Q9Y603 1-341)
T10 sequence: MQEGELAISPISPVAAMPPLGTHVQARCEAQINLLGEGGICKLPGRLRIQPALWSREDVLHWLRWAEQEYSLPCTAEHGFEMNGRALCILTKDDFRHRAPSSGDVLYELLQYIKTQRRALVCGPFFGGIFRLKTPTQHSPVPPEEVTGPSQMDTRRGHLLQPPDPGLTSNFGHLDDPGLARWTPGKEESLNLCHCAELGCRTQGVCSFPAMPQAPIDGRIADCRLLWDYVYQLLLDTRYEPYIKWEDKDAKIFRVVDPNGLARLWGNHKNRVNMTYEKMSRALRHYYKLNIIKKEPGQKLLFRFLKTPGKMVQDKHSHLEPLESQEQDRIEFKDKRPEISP
In short: as §1

ETV6 = ETV6 (Homo sapiens, UniProt P41212 1-452)
In short: as §1

FEV = target: T11, FEV (Homo sapiens, UniProt Q99581 1-238)
T11 sequence: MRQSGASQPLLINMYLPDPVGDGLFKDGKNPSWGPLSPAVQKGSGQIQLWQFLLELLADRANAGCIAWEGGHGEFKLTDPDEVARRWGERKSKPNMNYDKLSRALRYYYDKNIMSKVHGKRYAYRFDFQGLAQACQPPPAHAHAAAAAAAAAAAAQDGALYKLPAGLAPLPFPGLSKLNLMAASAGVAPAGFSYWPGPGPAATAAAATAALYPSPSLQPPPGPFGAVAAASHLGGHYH
In short: as §1

ETS2 = target: T12, ETS2 (Homo sapiens, UniProt P15036 1-469)
T12 sequence: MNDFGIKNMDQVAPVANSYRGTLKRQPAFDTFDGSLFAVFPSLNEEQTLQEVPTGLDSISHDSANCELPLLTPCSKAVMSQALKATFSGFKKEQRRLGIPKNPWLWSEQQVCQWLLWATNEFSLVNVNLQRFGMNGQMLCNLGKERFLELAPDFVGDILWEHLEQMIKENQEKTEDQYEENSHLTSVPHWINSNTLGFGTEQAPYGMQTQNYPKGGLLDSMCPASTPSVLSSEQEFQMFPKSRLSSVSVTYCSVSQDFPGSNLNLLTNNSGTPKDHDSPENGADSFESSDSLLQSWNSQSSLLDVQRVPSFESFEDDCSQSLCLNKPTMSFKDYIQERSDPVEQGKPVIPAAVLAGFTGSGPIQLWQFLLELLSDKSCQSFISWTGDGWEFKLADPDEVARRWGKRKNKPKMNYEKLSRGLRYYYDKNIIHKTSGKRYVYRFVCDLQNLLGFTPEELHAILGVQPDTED
In short: as §1

Sequence of ETV6 (P41212 whole entry): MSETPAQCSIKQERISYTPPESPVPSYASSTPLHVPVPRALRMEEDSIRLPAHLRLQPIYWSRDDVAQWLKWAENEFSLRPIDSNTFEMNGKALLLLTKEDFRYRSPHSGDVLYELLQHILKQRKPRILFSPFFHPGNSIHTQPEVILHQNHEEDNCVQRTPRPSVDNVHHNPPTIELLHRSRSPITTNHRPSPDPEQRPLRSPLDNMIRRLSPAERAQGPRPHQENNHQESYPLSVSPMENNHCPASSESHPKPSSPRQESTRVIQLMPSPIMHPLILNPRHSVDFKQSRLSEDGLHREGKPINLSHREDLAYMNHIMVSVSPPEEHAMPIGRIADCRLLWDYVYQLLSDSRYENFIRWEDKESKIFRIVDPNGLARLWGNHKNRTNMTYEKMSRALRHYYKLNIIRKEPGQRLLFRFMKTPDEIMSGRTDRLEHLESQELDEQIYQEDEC
Sequence of ETV5 (P41161 whole entry): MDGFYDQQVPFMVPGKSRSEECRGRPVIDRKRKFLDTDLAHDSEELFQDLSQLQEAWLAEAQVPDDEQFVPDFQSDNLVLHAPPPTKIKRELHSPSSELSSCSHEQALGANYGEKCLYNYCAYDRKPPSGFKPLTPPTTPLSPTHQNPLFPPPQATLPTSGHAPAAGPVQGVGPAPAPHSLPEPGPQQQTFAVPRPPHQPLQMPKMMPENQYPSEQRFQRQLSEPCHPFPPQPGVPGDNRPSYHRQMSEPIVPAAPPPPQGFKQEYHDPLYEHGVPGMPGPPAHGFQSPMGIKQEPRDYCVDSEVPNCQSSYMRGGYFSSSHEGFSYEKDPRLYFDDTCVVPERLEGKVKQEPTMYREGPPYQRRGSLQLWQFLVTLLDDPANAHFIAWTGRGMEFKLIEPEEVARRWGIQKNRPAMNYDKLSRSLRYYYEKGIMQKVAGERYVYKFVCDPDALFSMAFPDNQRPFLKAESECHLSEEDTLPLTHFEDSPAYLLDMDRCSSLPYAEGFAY
Sequence of SPIB (Q01892 whole entry): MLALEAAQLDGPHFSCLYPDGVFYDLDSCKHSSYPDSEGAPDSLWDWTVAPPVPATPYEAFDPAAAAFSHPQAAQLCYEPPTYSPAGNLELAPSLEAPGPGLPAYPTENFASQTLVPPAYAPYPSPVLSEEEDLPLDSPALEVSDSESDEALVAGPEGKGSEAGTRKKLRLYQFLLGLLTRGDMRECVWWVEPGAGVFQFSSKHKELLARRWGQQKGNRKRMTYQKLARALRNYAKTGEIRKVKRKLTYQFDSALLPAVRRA
Sequence of ELF1 (P32519 whole entry): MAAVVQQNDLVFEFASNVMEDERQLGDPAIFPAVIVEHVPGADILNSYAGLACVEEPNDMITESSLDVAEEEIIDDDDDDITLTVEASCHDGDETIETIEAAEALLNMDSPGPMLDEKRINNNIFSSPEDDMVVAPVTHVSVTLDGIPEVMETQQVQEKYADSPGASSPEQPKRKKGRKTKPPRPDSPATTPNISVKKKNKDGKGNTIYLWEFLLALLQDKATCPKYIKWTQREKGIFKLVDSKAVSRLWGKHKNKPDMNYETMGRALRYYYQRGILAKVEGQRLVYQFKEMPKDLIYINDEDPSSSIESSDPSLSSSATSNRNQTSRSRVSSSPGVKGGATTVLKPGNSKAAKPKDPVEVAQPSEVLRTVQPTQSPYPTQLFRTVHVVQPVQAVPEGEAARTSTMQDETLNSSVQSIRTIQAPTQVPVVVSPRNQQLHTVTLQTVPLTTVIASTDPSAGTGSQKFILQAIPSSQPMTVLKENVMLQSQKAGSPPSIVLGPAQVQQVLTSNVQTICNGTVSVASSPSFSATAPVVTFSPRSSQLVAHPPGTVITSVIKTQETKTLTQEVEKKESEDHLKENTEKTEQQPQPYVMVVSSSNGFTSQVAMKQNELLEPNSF
Sequence of ETV1 (P50549 whole entry): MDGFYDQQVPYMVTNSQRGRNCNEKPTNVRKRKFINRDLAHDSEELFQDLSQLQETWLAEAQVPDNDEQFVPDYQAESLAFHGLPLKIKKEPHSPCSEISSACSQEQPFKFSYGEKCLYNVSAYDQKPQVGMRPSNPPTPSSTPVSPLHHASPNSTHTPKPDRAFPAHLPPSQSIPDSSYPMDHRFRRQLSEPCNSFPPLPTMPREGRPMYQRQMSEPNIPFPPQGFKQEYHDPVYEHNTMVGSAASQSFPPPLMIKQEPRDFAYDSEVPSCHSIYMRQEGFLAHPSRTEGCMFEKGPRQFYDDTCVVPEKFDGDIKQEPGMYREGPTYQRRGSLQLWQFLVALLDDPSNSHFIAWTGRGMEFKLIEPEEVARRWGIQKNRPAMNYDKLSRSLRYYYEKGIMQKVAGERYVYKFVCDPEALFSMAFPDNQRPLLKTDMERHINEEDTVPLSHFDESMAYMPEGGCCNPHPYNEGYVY

Sequence | binding signal (ELK1) | binding signal (GABPA) | binding signal (ERG) | binding signal (ELF1) | binding signal (EHF) | binding signal (SPIB) | binding signal (ETV5) | binding signal (ELK4) | binding signal (ELF3) | binding signal (ETV1) | binding signal (ERF) | binding signal (ETV3L) | binding signal (SPDEF) | binding signal (ETV7) | binding signal (ETV6) | binding signal (FEV) | binding signal (ETS2)
CGAATC | 1.01 fold enrichment (6-mer frequency, TF over GST control) | 1.14 fold enrichment (6-mer frequency, TF over GST control) | 1.05 fold enrichment (6-mer frequency, TF over GST control) | 1 fold enrichment (6-mer frequency, TF over GST control) | 1.06 fold enrichment (6-mer frequency, TF over GST control) | 1.13 fold enrichment (6-mer frequency, TF over GST control) | 1.07 fold enrichment (6-mer frequency, TF over GST control) | 1.09 fold enrichment (6-mer frequency, TF over GST control) | 1.11 fold enrichment (6-mer frequency, TF over GST control) | 1.02 fold enrichment (6-mer frequency, TF over GST control) | 1.15 fold enrichment (6-mer frequency, TF over GST control) | 1 fold enrichment (6-mer frequency, TF over GST control) | 1.12 fold enrichment (6-mer frequency, TF over GST control) | 1.02 fold enrichment (6-mer frequency, TF over GST control) | 1.01 fold enrichment (6-mer frequency, TF over GST control) | – | –
TGGCGA | 1.02 fold enrichment (6-mer frequency, TF over GST control) | 1.01 fold enrichment (6-mer frequency, TF over GST control) | 1.02 fold enrichment (6-mer frequency, TF over GST control) | – | 1.01 fold enrichment (6-mer frequency, TF over GST control) | – | 1.01 fold enrichment (6-mer frequency, TF over GST control) | – | – | – | – | – | – | 1.07 fold enrichment (6-mer frequency, TF over GST control) | 1.03 fold enrichment (6-mer frequency, TF over GST control) | 1.02 fold enrichment (6-mer frequency, TF over GST control) | 1.06 fold enrichment (6-mer frequency, TF over GST control)
